Source: PubChem BioAssay
CYP2C9 inh = blockers of cytochrome P450 2C9 activity – biochemical, luminescence, ADME assay, primary screen; 96,000 compounds, 20% hits; AID 777, 2007; P11712; CYP2C9 Supersomes, luciferin-H conversion; inhibition, % at 5 µM;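 active = blocking of liver enzyme CYP2C9 beyond about 50% at 5 µM, limit read from the data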
PostGolgi ctrl = growth inhibition of yeast control strain, primary screen, counter-screen for post-Golgi transport modulator project; efflux-deficient yeast background strain, growth absorbance A615, 16 h; inhibition, % at 10 µM; 98,000 compounds, 5% hits
CYP2C19 inhib = blockers of cytochrome P450 2C19 activity – biochemical, luminescence, ADME assay, primary screen; P33261; CYP2C19 Supersomes, luciferin-H EGE luminescence, 30 min; inhibition, % at 5 µM; 96,000 compounds, 21% hits;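 active = CYP2C19 inhibition above a set limit at 5 µM in the primary screen, cut at about 50% in these data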;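 note: plate controls were negative control wells for no effect and 2.5 mM tranylcypromine positive control for full effect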
Target sequence (P33261 whole entry, looked up): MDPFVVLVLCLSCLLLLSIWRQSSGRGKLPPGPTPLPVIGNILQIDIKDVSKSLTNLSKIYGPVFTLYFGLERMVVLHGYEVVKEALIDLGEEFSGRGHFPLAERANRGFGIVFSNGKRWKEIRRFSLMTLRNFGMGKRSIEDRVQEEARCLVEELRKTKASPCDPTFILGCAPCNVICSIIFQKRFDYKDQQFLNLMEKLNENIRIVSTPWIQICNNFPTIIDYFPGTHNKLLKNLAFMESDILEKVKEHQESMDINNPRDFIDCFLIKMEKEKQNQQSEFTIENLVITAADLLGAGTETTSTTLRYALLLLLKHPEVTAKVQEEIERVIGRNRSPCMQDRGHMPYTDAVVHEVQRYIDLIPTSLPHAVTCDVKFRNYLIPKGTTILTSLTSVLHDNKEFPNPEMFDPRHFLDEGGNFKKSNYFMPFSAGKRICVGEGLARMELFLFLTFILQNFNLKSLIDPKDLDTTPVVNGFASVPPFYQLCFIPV
CYP2C9 activ = human CYP2C9 activators, primary screen, biochemical, luminescence; activation factor at 5 µM; recombinant CYP2C9, luciferin-H conversion; hits give high values; factor 1 = untreated enzyme, 0 = blocked; 96,000 compounds, 1.4% hits; Cytochrome P450 2C9 (Homo sapiens), P11712;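 active = activation factor of 2 or more for CYP2C9 at a 5 µM dose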;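 note: 0 = sulfaphenazole-blocked wells and 1 = vehicle-only wells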
PostGolgi yeast = phenotypic screen on post-Golgi transport, primary screen | 98,000 compounds, 0.9% hits | inhibition, % at 10 µM | post-Golgi transport phenotypic cell assay;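 note: yeast cells grown in 1536-well plates; yeast grown about 18 h at 30C before absorbance read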
CYP2C19 act = human CYP2C19 activators, primary screen, biochemical, luminescence; Cytochrome P450 2C19 (Homo sapiens), P33261; recombinant CYP2C19, luciferin-H EGE luminescence; hits give high values; 0 = fully inhibited enzyme, 1 = untreated enzyme; activation factor at 5 µM; 96,000 tested, under 10 active; AID 1025, 2008;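 active = activation factor of at least 2 at 5 µM in the primary screen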;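 note: 0 = wells with 2.5 mM tranylcypromine and 1 = vehicle-only wells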
The depositor's hits bear a star; · = no result shown. The list is not random: actives were taken first. Their share in the collection is about 32%. Cut-off read from the data, not from the text of the source, unless noted: active = inhibition above about 30%; inactive = the rest.

SMILES | CYP2C9 inh | PostGolgi ctrl | CYP2C19 inhib | CYP2C9 activ | PostGolgi yeast | CYP2C19 act
CC(=O)c1cccc(NC(=O)COc2ccc(S(=O)(=O)N3CCCCC3)cc2)c1 | 67.4* | 8.0 | 66.6* | 0.3 | 21.1 | 0.3
CCN(CC)C(=O)c1cc2sc3ccccc3c2s1 | -135.6 | 30.4* | 27.1 | 2.4* | -6.9 | 0.7
CCN(CC)c1nc(C#N)cc(-c2ccc(OC)cc2)n1 | -10.6 | 0.0 | 8.5 | 1.1 | -1.0 | 0.9
Cc1ccc(C(=O)COC(=O)c2n[nH]c(=O)c3ccccc23)cc1 | 20.6 | 14.5 | 25.8 | 0.8 | -2.5 | 0.7
COC(=O)c1cc2ccsc2n1Cc1cc(=O)n2ccccc2n1 | 92.3* | 6.9 | 52.6* | 0.1 | 3.9 | 0.5
CCCCSc1nc2c(cc1C#N)CCC2 | 49.4 | -4.8 | 57.7* | 0.5 | -53.3 | 0.4
CCn1c(SCC(=O)Nc2nc(C)cs2)nnc1C(NC(=O)c1ccccc1Cl)C(C)C (stereo not given) | 11.4 | 3.3 | 51.8* | 0.9 | 1.6 | 0.5
CCC(CO)NC(=O)c1cc2c(s1)CCC2 (stereo not given) | -6.3 | -3.7 | 8.9 | 1.1 | 31.2* | 0.9
COc1ccc2c(c1)nc1n2CN(CC2CCCO2)CN1Cc1ccccc1 (stereo not given) | -1.1 | · | 23.6 | 1 | · | 0.8
O=C(Oc1ccc(-c2cn3c(n2)SCC3)cc1)c1ccccc1 | -10.0 | -0.9 | -10.1 | 1.1 | 4.0 | 1.1
CC(CCc1ccccc1)NS(=O)(=O)c1ccccc1 (stereo not given) | 74.9* | 14.6 | 54.8* | 0.3 | -8.6 | 0.5
COc1cc(CNC(C)c2ccccc2)c(Br)cc1OCC(N)=O (stereo not given) | -1.2 | 1.2 | 15.0 | 1 | -0.3 | 0.8
COc1ccc(CNC(C)C2COc3ccccc3O2)c(OC)c1 (stereo not given) | 12.8 | 2.4 | 87.0* | 0.9 | 5.2 | 0.1
Cc1ccccc1Nc1nc(-c2sc(NC(=O)c3cccc(Cl)c3)nc2C)cs1 | 31.6 | 4.9 | 39.8 | 0.7 | -7.1 | 0.6
Cc1[nH]c(=O)[nH]c(=O)c1S(=O)(=O)N1CCC(C(=O)N2CCN(Cc3ccccc3)CC2)CC1 | 5.0 | 8.4 | -0.5 | 0.9 | -4.1 | 1
O=C(c1ccc(CNS(=O)(=O)c2ccccc2)cc1)N1CCN(c2ccccn2)CC1 | · | -6.2 | · | · | 9.4 | ·
CCOC(=O)N1CCC(NC(=O)CCc2nc(-c3ccccc3F)no2)CC1 | 58.9* | 14.7 | 59.8* | 0.4 | 0.6 | 0.4
Cc1c(Nc2cc(N3CCCCCC3)c3nonc3c2[N+](=O)[O-])c(=O)n(-c2ccccc2)n1C | 39.7 | 0.6 | 30.2 | 0.6 | 4.4 | 0.7
COc1ccc(CCNc2oc(Cc3cccc4ccccc34)nc2C#N)cc1OC | 57.1* | 20.9 | 49.1 | 0.4 | -11.6 | 0.5
COc1ccc(C(C)(C)C)cc1NC(=O)Nc1ccc2c(c1)OCO2 | · | 71.2* | · | · | 5.2 | ·
CN(CCOc1ccc(-c2ccn(S(=O)(=O)c3c(Cl)cccc3Cl)n2)cc1)c1ccccn1 | 27.6 | 5.3 | 22.6 | 0.7 | 2.6 | 0.8
CCS(=O)(=O)N1CCC(C(=O)Nc2cccc(C(C)=O)c2)CC1 | 12.2 | 11.5 | 69.5* | 0.9 | -1.7 | 0.3
CCCC(C(=O)NCc1ccco1)N(C(=O)CNS(=O)(=O)c1ccccc1)c1ccccc1OC (stereo not given) | 12.1 | 2.5 | 39.5 | 0.9 | -14.8 | 0.6
Cn1ncc(C#N)c1/N=C/N1CCOCC1 | -12.8 | 6.7 | -13.4 | 1.1 | 4.6 | 1.1
c1ccc(C(c2ccccc2)N2CCN(c3nc4ccccc4n4cnnc34)CC2)cc1 | 12.2 | 29.0 | -12.3 | 0.9 | 15.2 | 1.1
SMILES | CYP2C9 inh | PostGolgi ctrl | CYP2C19 inhib | CYP2C9 activ | PostGolgi yeast | CYP2C19 act
Cc1ccc(N(CC(=O)NC2CCCC2)C(=O)c2c(C)noc2C)cc1C | 29.0 | -1.8 | 18.4 | 0.7 | 5.8 | 0.8
CCCCn1c(SCC(=O)Nc2nnc(C)s2)nnc1-c1ccoc1C | 80.6* | 12.9 | 31.1 | 0.2 | 1.1 | 0.7
O=C(OC1CCOC1=O)c1cc(-c2ccccc2)nc2ccccc12 (stereo not given) | 88.3* | 8.4 | 48.7 | 0.1 | -7.9 | 0.5
c1cc2ccc3ccc(-n4cnnn4)c4ccc(c1)c2c34 | -35.1 | 30.5* | 42.4 | 1.4 | -7.4 | 0.6
O=C(CNS(=O)(=O)c1cccc2nonc12)NCc1ccc(F)cc1 | 49.0 | 26.7 | 52.9* | 0.5 | -13.7 | 0.5
CCCn1c(=O)c2ccccc2n2c(SCC(=O)c3ccc(F)cc3)nnc12 | 10.6 | · | 11.5 | 0.9 | · | 0.9
CSc1cc(C)nc(N(C)C(C)=O)n1 | 32.7 | -0.1 | -3.7 | 0.7 | -4.4 | 1
COc1cc(Nc2cc(C)nc3nc(C)nn23)cc(OC)c1OC | 5.7 | -9.8 | -12.9 | 0.9 | -3.4 | 1.1
CCCCCC(=O)Nc1ccc(N2CCN(CC)CC2)c(Cl)c1 | 66.9* | -5.4 | 12.6 | 0.3 | -4.3 | 0.9
CCOC(=O)c1ccc(NC(=O)C2CCCN(S(=O)(=O)c3ccc(F)cc3)C2)cc1 (stereo not given) | 31.4 | 15.7 | 33.7 | 0.7 | -1.0 | 0.7
O=c1c2c3c(sc2n(CCN2CCCCC2)c(=O)n1Cc1ccco1)CCCCC3 | 60.7* | 2.3 | 45.3 | 0.4 | 5.7 | 0.5
CCOc1ccc(S(=O)(=O)NCCC(=O)OC(C)C(=O)N2CCc3ccccc32)cc1 (stereo not given) | -113.9 | 5.5 | 50.3* | 2.1* | 2.6 | 0.5
Cc1cc2occ(CC(=O)Nc3nccs3)c2cc1C(C)C | -1.4 | 9.6 | -16.7 | 1 | -1.8 | 1.2
COc1ccc(C(=O)NC(=S)Nc2nc(C)c(C(=O)N(C)C)s2)cc1 | 63.3* | 0.5 | -2.3 | 0.4 | -2.8 | 1
COc1ccc(C2C(C#N)=C(SCC(=O)Nc3ccc(C)cc3)NC3=C2C(=O)CC(C)(C)C3)cc1 (stereo not given) | 8.4 | -0.8 | 7.9 | 0.9 | 13.4 | 0.9
COc1ccc(-n2c(SCCC(=O)O)nnc2-c2ccncc2)cc1 | 34.8 | 6.5 | 24.5 | 0.7 | 1.4 | 0.8
COC(=O)Cc1c(C)c2ccc(OC(=O)c3ccccc3)cc2oc1=O | -9.2 | 7.9 | 0.1 | 1.1 | 0.3 | 1
Cn1c(CCNC(=O)c2ccccc2)nc2cc(NC(=O)C3CCCCC3)ccc21 | 20.3 | -2.9 | 10.2 | 0.8 | -0.6 | 0.9
CCCOc1cccc(OCCSc2nc(C)cc(=O)[nH]2)c1 | 51.2* | 10.6 | 45.7 | 0.5 | 0.3 | 0.5
O=C(CC(C(=O)N1CCc2ccccc21)n1ccnc1)N1CCc2ccccc2C1 (stereo not given) | 49.5 | -1.6 | 73.2* | 0.5 | 1.1 | 0.3
COc1ccc(CC(=O)NCc2cccs2)cc1OC | -2.3 | 9.3 | 42.9 | 1 | -3.4 | 0.6
Cc1ccc2oc(-c3cccc(NC(=O)c4ccc(Br)o4)c3)nc2c1 | 53.3* | 19.9 | 7.3 | 0.5 | 1.6 | 0.9
